PrP 5UTR inh: suppresses PrP 5' UTR mRNA reporter expression. cell-based PrP 5' UTR mRNA reporter, plate reader. inhibition, % (test concentration not listed). 340,000 tested, 0.35% active; in the data active means inhibition above about 52%; further: 0 = median of the neutral control wells
PfHsp40 rescue: compounds rescuing yeast from Plasmodium falciparum HSP40 toxicity; S. cerevisiae expressing PfHsp40, growth rescue, ATP luminescence; 340,000 tested, 0.68% active; growth rescue, % at 12.5 µM; in the data active means growth rescue above about 28%, passing the limit was not always enough;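 further: yeast W303a lacking pdr1 and pdr3 grown in galactose medium; growth measured after three days at 30 °C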
MazF activator: increases E. coli MazEF RNase cleavage of RNA. P0AE70. FAM/BHQ RNA-DNA oligo cleavage fluorescence, 5 h. activation, % at 20 µM. 350,000 tested, 0.32% active; in the data active means activation above about 50%
Target sequence (P0AE70 whole entry, looked up): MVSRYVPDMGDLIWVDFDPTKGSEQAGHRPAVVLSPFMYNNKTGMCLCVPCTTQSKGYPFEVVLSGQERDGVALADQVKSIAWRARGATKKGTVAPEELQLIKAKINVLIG
SSB-PriA inh: K. pneumoniae PriA-SSBct interaction inhibition. AlphaScreen SSBct-PriA binding, biotinylated peptide. inhibition, % at 33 µM. 430,000 tested, 0.6% active; in the data active means inhibition mostly above about 37%, no sharp cut-off; inactive means mostly below about 20%;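 further: plate controls were negative control peptide for no effect and reference peptide for full effect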
PrPC surface inh: inhibitors of human cell surface prion protein PrPC; TR-FRET read-out; 370,000 tested, 0.43% active; AID 720596; inhibition, % at 13.8 µM; in the data active means inhibition above about 24%; further: 0% = median of the test wells and 100% = reference compound wells
Starred values were filed as active, the others as inactive; . = no result shown; ! = a repeat was not active. This is a sample that favours compounds with a hit; in the whole collection about 1.8% have one here.

SMILES	PrP 5UTR inh	PfHsp40 rescue	MazF activator	SSB-PriA inh	PrPC surface inh
COc1cccc(N=Nc2ccc3ccccc3c2O)c1	-2	0	76*	59	-2
Cn1ncc2c(ON=C(N)c3ccc(C(F)(F)F)cc3)ncnc21	.	.	.	0	.
COc1ccc(CC(=O)NCC(=O)N/N=C\c2c[nH]c3ccccc23)cc1	.	.	.	8	.
Cn1c(=O)c2c(ncn2CC(=O)Nc2nc(-c3ccccc3Cl)cs2)n(C)c1=O	-15	-1	74*	-19	2
O=C(Nc1ccc(NC(=O)c2ccco2)nc1)c1ccco1	-38	1	7	-1	6
Cc1ccc(OCc2nc(C#N)c(N3CCC(C(N)=O)CC3)o2)cc1	.	.	.	56*	.
COc1ccc(-n2ccnc2SCC(=O)Nc2cccc3ccccc23)cc1	.	.	.	58*	.
COc1ccc2nc(-c3ccc(F)c(NC(=O)c4cc(Cl)ccc4OC)c3)cn2n1	.	.	.	-24	.
CC1CCc2c(C(=O)Nc3ccccn3)csc2C1 (stereo not given)	-103	265*	-12	-12	-9
COc1ccc(S(=O)(=O)N(CC(C)C)CC(C)C)c2cccnc12	5	-1	-6	-4	12
COc1cc(CC(CC(=O)c2ccc3c(c2)OCO3)C(=O)O)cc(OC)c1OC (stereo not given)	-30	0	0	3	0
Cc1ccccc1-c1ccc(N2CCN(C(=O)c3ccccn3)CC2)nn1	.	.	.	-17	.
CCOC(=O)C=c1sc(=Cc2ccc3c(c2)OCCO3)c(=O)n1CC(=O)NCC1CCCO1 (stereo not given)	.	.	.	-12	.
COc1ccccc1NC(=O)CSc1nnc(-c2ccncc2)n1Cc1ccco1	.	.	.	56*	.
Cc1ccc(C)c2sc(N(CCCn3ccnc3)C(=O)c3ccco3)nc12	.	.	.	-20	.
CN(Cc1ccco1)Cc1ccc(O)c2ncccc12	-15	1	-2	-5	.
CCCCn1c(SCC(=O)NCc2ccco2)nc2ccc(N3CCOCC3)cc2c1=O	-34	-1	-2	2	2
O=C1COc2ccc(S(=O)(=O)N3CCN(c4cccc(Cl)c4)CC3)cc2N1	-11	53*	-12	-6	-2
Cc1cc(-c2ccc3ccccc3c2)n2ncnc2n1	-5	-1	4	-4	-5
CCOc1ccc(S(=O)(=O)NCCc2ccc(N3CCCC3)cc2)cc1F	.	.	.	18	.
O=C(c1cnc2ccc3ccccc3c2c1)c1cc(F)ccc1O	-24	84*	-12	-13	-11
O=Nc1c(O)n(Cc2ccc(Cl)cc2Cl)c2ccccc12	-11	90*	8	10	-7
Cc1nc2c(Cl)cccc2c2c1CC(CBr)O2 (stereo not given)	-4	-1	3	-16	11
Cc1ccc(NC(=S)Nc2cccc3cnccc23)cc1C	-20	377*	6	22	0
OCCN(Cc1ccccc1)Cc1ccccc1F	-7	-1	-17	-13	5
SMILES	PrP 5UTR inh	PfHsp40 rescue	MazF activator	SSB-PriA inh	PrPC surface inh
COc1cc(OC)c(N(C)S(=O)(=O)c2cccc(C(=O)OCC(=O)N3CCOCC3)c2)cc1Cl	-10	1	6	-4	3
CCCN1CCCc2cc(CCNC(=O)c3c(F)cccc3F)ccc21	.	.	.	54*	.
CC1(c2nnc(-c3ccncc3)o2)CC(c2cccc(Cl)c2)=NO1 (stereo not given)	-10	1	-6	-6	8
CC(=O)OC1C(=O)OCC23CCC4(C)OC4C2OC2CC(OC(=O)/C=C/C=C/C(=O)OCCC1C)C3(C)C21CO1 (stereo not given)	.	.	.	-24	.
O=C(Nc1nnc(-c2ccccc2)o1)c1ccc(Cl)cc1	-19	252*	4	-9	-4
CCOc1ncccc1C(=O)Nc1ccc2c(c1)CCCN2S(=O)(=O)CC	.	.	.	38*	.
O=C(O)c1ccc(N=Cc2c(O)n(Cc3ccc(F)cc3)c(=O)[nH]c2=O)cc1	-11	-2	-50	-5	4
Cn1c(=O)cc(OCC(=O)N2CCN(c3cccc(C(F)(F)F)c3)CC2)c2ccccc21	6	48*	-5	-8	-3
Brc1ccc(Cn2c(-c3ccc(Br)o3)nc3ccccc32)o1	-30	56*	-7	57*!	6
Fc1cccc(Cc2c(-c3ccccc3)nc3ccc(Br)cn23)c1	.	.	.	.	19
Cc1ccc(CNC(=O)C2CN(S(C)(=O)=O)c3cc(Cl)ccc3O2)cc1 (stereo not given)	-16	1	-8	-14	5
Cc1ccc(OCCC(=O)OCC(=O)N2CC(=O)Nc3ccccc32)cc1	6	1	-24	-13	-2
CC(C)N1CCc2c(sc(NC(=O)c3ccc(C(=O)c4ccccc4)cc3)c2C(N)=O)C1	-7	1	-18	81*	-18
Oc1ccc(CSc2ccccc2)c2cccnc12	.	.	.	88*	.
O=[N+]([O-])c1ccc(O)c(C=Nc2cccc3ncccc23)c1	3	1	1	68*	-3
CCc1cccc2sc(NC(=O)COc3ccccc3)nc12	.	.	.	4	.
O=C(CSc1ccc(-c2ccccn2)nn1)NC1CCCC1	-26	221*	2	33	3
COc1ccc(N2CCN(CCCNC(=O)C(=O)c3c[nH]c4ccccc34)CC2)cc1	-14	0	4	48*	-3
COc1ccc2[nH]c(=O)c(CN(C(=O)c3cccnc3)c3ccccc3C)cc2c1	-22	0	5	-5	1
O=C(Nc1nnc(-c2ccccc2Cl)o1)C1CC(=O)N(c2ccccc2)C1 (stereo not given)	.	.	.	46*	.
COc1cccc(C2C(=C(O)c3cnn(-c4ccccc4)c3C)C(=O)C(=O)N2CCN(C)C)c1 (stereo not given)	.	.	.	4	.
COc1ccccc1-c1cn2nnc(C(=O)NCc3c(C)noc3C)c2c(=O)[nH]1	.	.	.	25*	.
Cc1cc(NC(=O)CSc2nnnn2-c2ccccc2C)no1	-13	2	1	-2	3
CC(C)(C)c1ccc(/C=C2\SC(=O)N(CCNC(=O)c3cccc(S(=O)(=O)N4CCOCC4)c3)C2=O)cc1	47	1	-6	-1	.
O=C(O)c1ccc(N/N=C/c2ccc(-c3ccccc3)cc2)cc1	-67	0	-16	.	10
SMILES	PrP 5UTR inh	PfHsp40 rescue	MazF activator	SSB-PriA inh	PrPC surface inh
O=C(NCc1nccc(N2CCCCC2)n1)c1ccccc1C(F)(F)F	.	.	.	-7	.
COc1ccc(C(=O)Nc2cccc(C(=O)NCc3ccccc3)c2)cc1	-23	0	-2	-11	16
OCC12CO[C@@H]3c4ccccc4[C@H](OC1)N32 (stereo not given in full)	-9	45*	0	-15	5
COc1ccc(CCS(=O)(=O)Nc2ccc3c(c2)OCC(C)(C)C(=O)N3)cc1	.	.	.	2	.
CCCCCCC=NNc1nnc(Cc2ccc(OC)c(OC)c2)c(=O)[nH]1	.	.	.	-11	.
Oc1cccc2c(NC(=S)Nc3ccc(OC(F)F)cc3)cccc12	16	-1	12	54*	-12
